Consider 35 molecules from PubChem BioAssay.

The test deals with glycogen synthase kinase-3 (GSK3A per assay name; protocol says GSK3B). In words: compounds binding glycogen synthase kinase-3 – biochemical, small-molecule microarray, 635 nm fluorescence, GSK3A, primary screen (AID 1103). Further: the record names both GSK3A and GSK3B. The settings on record: fluorescence 635 nm, higher = more signal.
`COc1ccc([Si](C)(C)[C@@H]2[C@@H](CC(=O)N3CCC[C@H]3CO)O[C@]3(C(=O)N(C)c4c(Br)cc(C)cc43)[C@H]2C)cc1`: the composite z-score stood at 0.889.

`CN(C)CCCCCCNC(=O)[C@H]1C[C@H]2C(=O)N[C@@H](CCCCN)C(=O)N2[C@H]1c1ccc(O)cc1` displayed a composite z-score of 1.48.

The molecule `COCC(=C=CC[C@H](O)c1ccc(OCCO)cc1)C[C@H](O)c1cc(Cl)cc(Cl)c1O` gave a composite z-score of 0.26.

`COc1cc(C(O)C2C=CC3C(=O)N(c4ccccc4)C(=O)C3N2Nc2ccc(C#N)cc2)cc(OC)c1OC` (stereo not given) registered a composite z-score of 1.33.

In turn, `N#Cc1ccc(NN2C(C(O)c3ccc([N+](=O)[O-])cc3)C=CC3C(=O)N(c4ccccc4)C(=O)C32)cc1` (stereo not given) had a composite z-score of 0.751.

Turning to `CC(=O)NCCCC[C@@H]1NC(=O)[C@@H]2C[C@H](C(=O)NCCCCCCNC(=O)CS)[C@H](c3ccc(O)cc3)N2C1=O`, the composite z-score was -0.0984.

Molecule `CCOC(=O)C[C@H]1[C@H](OC(=O)Cc2ccc3c(c2)OCO3)[C@@H](NC(=O)c2ccc(-c3ccccc3)cc2)c2cc(OCCCO)ccc2N1C(=O)c1ccccc1` yielded a composite z-score of 0.367.

As to `O=C1O[C@@H](c2ccccc2)[C@@H](c2ccccc2)N2[C@@H](c3ccccc3OCCO)[C@]3(C(=O)Nc4ccc(C#CC5(O)CCCCCC5)cc43)[C@@H](C(=O)Nc3nc4ccccc4s3)[C@H]12`, the composite z-score was 1.25.

The molecule `Cc1ccccc1C(O)C1C=CC2C(=O)N(C)C(=O)C2N1N1CCCCC1` (stereo not given) came in with a composite z-score of 1.04.

In turn, `COCCOC(=O)N1C(=O)[C@@]2(c3ccccc31)[C@H](C(=O)Nc1nc3ccccc3s1)[C@H]1C(=O)O[C@H](c3ccccc3)[C@H](c3ccccc3)N1[C@@H]2c1ccc(OCCO)cc1` gave a composite z-score of 1.3.

Molecule `CC(C)C[C@@H]1NC(=O)[C@H]2C[C@@H](C(=O)NCCCCCNC(=O)CS)[C@@H](c3cccc(OCCO)c3)N2C1=O` registered a composite z-score of 1.32.

`COc1ccc(C#Cc2ccc3c(c2)[C@]2(C(=O)N3)[C@H](c3ccc(O)cc3)N3[C@H](c4ccccc4)[C@H](c4ccccc4)OC(=O)[C@H]3[C@@H]2C(=O)NC[C@H](O)c2ccccc2)cc1` had a composite z-score of 0.755.

`O=C1OCC=C[C@H]2OC34C=CCN(c5ccc(Cl)cc5)C(=O)[C@H]3N(CCCCCCO)C(=O)[C@@H]4[C@@H]12` (stereo not given in full): the composite z-score is -0.799.

The molecule `C=CCOC(=O)[C@H]1[C@@H]2C(=O)O[C@@H](c3ccccc3)[C@@H](c3ccccc3)N2[C@@H](c2ccc(OCCOC(=O)[C@@H]3C[C@@H]4C(=O)N5CCC[C@H]5C(=O)N4[C@@H]3c3ccc(O)cc3)cc2)[C@]12C(=O)Nc1ccccc12` came in with a composite z-score of 1.28.

In the case of `CCCC[C@H]1OB(O)C[C@H]2C1=C(C)C[C@H]1C(=O)N(Cc3ccccc3)C(=O)[C@H]12`, the composite z-score turned out to be 0.507.

In turn, `CCCC[C@@H]1C[C@H]1[C@@H](NC(=O)c1ccc(-c2ccccc2)cc1)c1ccc(-c2ccccc2)cc1` registered a composite z-score of 0.127.

`COCC(=C=CC[C@@H](O)c1ccc(CO)o1)CCO`: the composite z-score worked out at 0.0348.

For the molecule `Cc1ccc(S[C@]2(C(=O)NCc3ccccc3)CC(=O)N(Cc3ccccc3Cl)[C@@H]2c2ccc(CO)cc2I)cc1`, the composite z-score was -0.528.

`CC=CC(O)C1C=CC2C(=O)N(c3ccccc3)C(=O)C2N1Nc1ccc(C(C)C)cc1` (stereo not given) returned a composite z-score of 1.24.

In turn, `COCCOC(=O)N1C(=O)[C@@]2(c3ccccc31)[C@H](C(=O)NC[C@H](O)c1ccccc1)[C@H]1C(=O)O[C@H](c3ccccc3)[C@H](c3ccccc3)N1[C@@H]2c1ccc(OCCO)cc1` gave a composite z-score of 1.27.

`[N-]=[N+]=NCc1ccccc1C[C@@]1(C(=O)NCC(O)CO)N=C(c2ccc(OCCCO)cc2)O[C@@H]1c1ccccc1CN=[N+]=[N-]` (stereo not given in full) came in with a composite z-score of 0.712.

In the case of `COc1ccc(C#Cc2ccc3c(c2)[C@]2(C(=O)N3)[C@H](C(=O)NC[C@H](O)c3ccccc3)[C@H]3C(=O)O[C@H](c4ccccc4)[C@H](c4ccccc4)N3[C@@H]2c2ccccc2OCCO)cc1`, the composite z-score came out at 1.19.

With `COC(=O)[C@@]1(Cc2ccccc2)[C@H]2c3cc(C(=O)N(C)C)n(Cc4cc(C)n(C)n4)c3C[C@H]2CN1C(=O)c1ccccc1`, the composite z-score is 0.764.

On to `C#CCN(C(/C=C/c1ccccc1)CO)C(C(=O)O)c1ccccc1` (stereo not given), for which the composite z-score was -0.953.

Regarding `COc1ccc([Si](C)(C)[C@@H]2[C@@H](CCn3cc([C@H](O)c4ccccc4)nn3)O[C@]3(C(=O)N(Cc4cccc(N5CCOC5=O)c4)c4ccccc43)[C@H]2C)cc1`, the composite z-score was -1.01.

Consider `Cc1ccc(S[C@]2(C(=O)O)CC(=O)N(C3Cc4ccccc4C3)[C@@H]2c2ccc(CO)cc2I)cc1`, for which the composite z-score is -0.695.

Turning to `CCOC(=O)C[C@H]1[C@H](OC(=O)c2ccc(-c3ccccc3)cc2)[C@@H](NC(=O)Cc2ccc(OC)cc2)c2cc(OCCCO)ccc2N1C(=O)c1ccc2ccccc2n1`, the composite z-score stood at 0.267.

Molecule `COc1ccc([Si](C)(C)[C@@H]2[C@@H](CC(=O)N(CCO)Cc3ccccc3)O[C@]3(C(=O)N(C)c4ccccc43)[C@H]2C)cc1` showed a composite z-score of 1.16.

`O=c1cccc(C=Cc2ccccc2)o1`: the composite z-score is 0.0144.

For `O=C1OCC=C[C@H]2OC34C=CCN(c5ccc6ccccc6c5)C(=O)[C@H]3N(CCCO)C(=O)[C@@H]4[C@@H]12` (stereo not given in full), the composite z-score was -1.34.

Molecule `COCCOC(=O)N1C(=O)[C@@]2(c3cc(C#CC4=CCCCC4)ccc31)[C@H](C(=O)N1CCc3cc(OC)c(OC)cc3C1)[C@H]1C(=O)O[C@H](c3ccccc3)[C@H](c3ccccc3)N1[C@@H]2c1ccccc1OCCO` had a composite z-score of 1.2.

For the molecule `COCCOC(=O)N1C(=O)[C@@]2(c3cc(C#CCC(C(=O)OC)C(=O)OC)ccc31)[C@H](c1ccccc1OCCO)N1[C@H](c3ccccc3)[C@H](c3ccccc3)OC(=O)[C@H]1[C@@H]2C(N)=O`, the composite z-score turned out to be 1.31.

In turn, `CC(C)OC(=O)CC(=O)CC(O)c1ccc(C#N)cc1` (stereo not given) had a composite z-score of 0.148.

Regarding `COC(=O)[C@@]1(Cc2ccc(OC)cc2)[C@H]2c3cc(C(=O)N(C)C)n(Cc4c(OC)[nH]cc(C)c4=O)c3C[C@H]2CN1C(=O)c1ccccc1`, the composite z-score is -0.208.

`O=C1C[C@@](C(=O)NC2CC2)(c2ccc([N+](=O)[O-])cc2)[C@@H](c2ccc(CO)cc2)N1CC12CC3CC(CC(C3)C1)C2` came in with a composite z-score of 0.612.
